Bioassay records: PubChem, several laboratories
rCAG binder: binders of r(CAG) RNA repeats, primary screen, biochemical, fluorescence; r(CAG) RNA repeat, TO-PRO-1 dye displacement fluorescence; inhibition, % at 3 µM; 370,000 tested, 1.3% active; AID 651821, 2012;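 active = inhibition above the plate cutoff, the mean of all test compounds on that plate plus 3 SD, cut at about 35% in these data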;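 note: higher means more dye released from RNA so lower well fluorescence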
NR3A LBD binder: binders of NR3A ligand-binding domain, primary screen, biophysical, differential scanning fluorimetry, uHTS | Glutamate receptor ionotropic, NMDA 3A (GRIN3A) ligand-binding domain | NR3A LBD differential scanning fluorimetry, Tm shift; 0% = protein alone, 100% = glycine-bound protein | Tm shift relative to glycine control, % at 25 µM | 340,000 tested, 2.5% active | AID 1259313, 2017;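 active = melting temperature shift of at least 10% of the positive control shift, at one fixed dose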
FAS TE block: FAS thioesterase domain inhibitors, primary screen, biochemical, fluorescence intensity, uHTS; recombinant FAS-TE, OMFH fluorogenic substrate, fluorescence endpoint; 360,000 tested, 0.67% active; inhibition, % at 15 µM; Fatty acid synthase (Homo sapiens), P49327;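 active = compounds whose normalised, plate-corrected inhibition of enzyme fluorescence in the single-dose primary screen is 50% or more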
NadD block: inhibitors of S. aureus NadD, primary screen, biochemical, colorimetric, uHTS; Nicotinate-nucleotide adenylyltransferase NadD (Staphylococcus aureus N315); 360,000 tested, 0.78% active; inhibition, % at 20 µM; AID 602399, 2012; purified NadD enzyme, colorimetric absorbance read-out; in the data active = inhibition above about 26%
A number is an active result; ! = not active in a repeat. Compounds with a hit are over-represented: about 4.3% of the library has one in this group of screens.

Results for CCc1ccc(CCC(=O)Nc2ccc(OC)cc2)o1 ?
rCAG binder: inactive; NR3A LBD binder: 32.5; FAS TE block: inactive; NadD block: inactive

What do the screens show for `Oc1ccc(/C=N/n2c3ccccc3c3ccccc32)cc1`?
rCAG binder: inactive; NR3A LBD binder: 16; FAS TE block: inactive; NadD block: inactive

How did COCCCNC(=O)C[C@H]1C[C@@]2(C(=O)OC)C(=C[C@H](COCc3ccccc3)O[C@@H]2C)N(CCc2ccc(OC)c(OC)c2)C1=O do in these assays?
rCAG binder: inactive

Results for COc1ccc(OCC(=O)NNC(=O)CCc2ccccc2)cc1 ?
rCAG binder: inactive; NR3A LBD binder: inactive; FAS TE block: inactive; NadD block: inactive

Results for O=C(Nc1ccccc1-c1ccccc1)c1cccc(C(F)(F)F)c1 ?
rCAG binder: inactive; NR3A LBD binder: 18; FAS TE block: inactive; NadD block: inactive

How did Cc1ccc(Nc2nc(=O)c3cc([N+](=O)[O-])ccc3s2)cc1 do in these assays?
rCAG binder: inactive; NR3A LBD binder: 13.3; FAS TE block: inactive; NadD block: inactive

How did c1ccc2c(-c3c[nH]c4ccccc34)c3ccccc3nc2c1 do in these assays?
rCAG binder: inactive; NR3A LBD binder: inactive; FAS TE block: inactive; NadD block: inactive

How did Oc1ccc(/C=N/Nc2nc(-c3ccc(Cl)cc3)cc(C(F)(F)F)n2)cc1 do in these assays?
rCAG binder: inactive; NR3A LBD binder: 31.6; FAS TE block: inactive; NadD block: inactive

What do the screens show for `Cc1ccccc1NC(=O)CCC(=O)N/N=C/c1cc([N+](=O)[O-])ccc1O`?
rCAG binder: inactive; NR3A LBD binder: inactive; FAS TE block: inactive; NadD block: inactive

What do the screens show for `CN(c1cccnc1)c1ccc(NC(=O)Cc2c[nH]c3ccccc23)cc1-c1cccnc1F`?
rCAG binder: inactive

Results for CC(=O)c1ccc(-n2c(-c3cc(-c4ccsc4)n[nH]3)n[nH]c2=S)cc1 ?
rCAG binder: inactive; NR3A LBD binder: inactive; FAS TE block: inactive; NadD block: inactive

Results for CCOC(=O)c1sc(NC(=O)/C=C/c2ccccc2)nc1C ?
rCAG binder: inactive; NR3A LBD binder: 10; FAS TE block: inactive; NadD block: inactive

How did O=C(NC1CCCCN(Cc2cccc(C(F)(F)F)c2)C1=O)c1cccc([N+](=O)[O-])c1 (centres undefined) do in these assays?
rCAG binder: inactive

Results for CNc1cc(C)c(C#N)c2nc3ccccc3n12 ?
rCAG binder: inactive; NR3A LBD binder: inactive; FAS TE block: inactive; NadD block: inactive

How did CCOC(=O)c1nn(-c2ccc(Cl)cc2)c2nnc(Cc3ccc(C)cc3)c(=O)n12 do in these assays?
rCAG binder: inactive; NR3A LBD binder: 13.4; FAS TE block: inactive; NadD block: inactive

How did O=C(Nc1cccc(C2OCCCO2)c1)c1cccs1 do in these assays?
rCAG binder: inactive; NR3A LBD binder: 21; FAS TE block: inactive; NadD block: inactive

What do the screens show for `Cc1ccc(NC(=O)c2sc3nc(C)nc(N4CCN(c5ccccn5)CC4)c3c2C)c(C)c1`?
rCAG binder: inactive; NR3A LBD binder: inactive; FAS TE block: inactive; NadD block: inactive

What do the screens show for `CN(C)c1cccc(/C=C2\CC3(OC(=O)c4ccc(F)cc4)CCCN2C3)c1` (centres undefined)?
rCAG binder: inactive

What do the screens show for `CC[C@]12c3[nH]c4cc(CCC(=O)N(C)C)ccc4c3CCN1C(=O)[C@@H](CC(=O)NCCC1=CCCCC1)C[C@@H]2C(=O)N1CCN(C(=O)c2ccco2)CC1`?
rCAG binder: inactive; NR3A LBD binder: inactive; FAS TE block: inactive; NadD block: inactive

How did O=C(CCNC(=O)c1ccc([N+](=O)[O-])cc1)Nc1ccc(F)cc1 do in these assays?
rCAG binder: inactive; NR3A LBD binder: inactive; FAS TE block: inactive; NadD block: inactive

Results for CCCCNC(=O)Nc1ccccc1C(=O)Nc1ccc(OC)cc1 ?
rCAG binder: inactive; NR3A LBD binder: 11; FAS TE block: inactive; NadD block: inactive

What do the screens show for `CCN(CC)CCNC(=O)c1ccc(Cl)c(S(=O)(=O)Nc2ccc(Cl)cc2)c1`?
rCAG binder: inactive; NR3A LBD binder: 21!; FAS TE block: inactive; NadD block: inactive

How did Cc1sc2nc(COC(=O)CNC(=O)c3ccccc3Cl)[nH]c(=O)c2c1C do in these assays?
rCAG binder: inactive

What do the screens show for `O=C(COC(=O)CNC(=O)C1CCCCC1)Nc1ccc(F)c([N+](=O)[O-])c1`?
rCAG binder: inactive; NR3A LBD binder: inactive; FAS TE block: inactive; NadD block: inactive

What do the screens show for `Cc1cccc(NC(=O)/C=C/c2ccc([N+](=O)[O-])s2)c1`?
rCAG binder: inactive; NR3A LBD binder: 12; FAS TE block: inactive; NadD block: inactive

Results for O=C(CSc1nnc(-c2ccccn2)n1-c1ccccc1)c1ccc(F)cc1 ?
rCAG binder: inactive
